Results as given in PubChem BioAssay AID504652 (National Center for Advancing Translational Sciences (NCATS), 2011).
Values joined by “and” are separate entries in the source; they are usually repeats but may differ in a detail not shown here. Identical values can stand only once. The whole screen tested about 360,000 compounds, of which about 11,000 (3.1%) were called active. Cut-off read from the data, not from the text of the source: active = activity change below about -30%; inactive = the rest. This excerpt belongs to a sample that is enriched for actives. Some compounds were tested as several samples or in several runs, with calls that do not always agree.
% is set by controls: 0 for no effect and ±100 for the full control effect.

Each compound was assayed against D(1A) dopamine receptor (Homo sapiens) (UniProt P21728) (assay: Antagonist of Human D 1 Dopamine Receptor: qHTS). Conditions: HEK293 TREx D1 cells, calcium flux, dopamine EC80; at 10 µM; stronger effect = lower value.
Sequence of D(1A) dopamine receptor (Homo sapiens) (P21728 whole entry, looked up): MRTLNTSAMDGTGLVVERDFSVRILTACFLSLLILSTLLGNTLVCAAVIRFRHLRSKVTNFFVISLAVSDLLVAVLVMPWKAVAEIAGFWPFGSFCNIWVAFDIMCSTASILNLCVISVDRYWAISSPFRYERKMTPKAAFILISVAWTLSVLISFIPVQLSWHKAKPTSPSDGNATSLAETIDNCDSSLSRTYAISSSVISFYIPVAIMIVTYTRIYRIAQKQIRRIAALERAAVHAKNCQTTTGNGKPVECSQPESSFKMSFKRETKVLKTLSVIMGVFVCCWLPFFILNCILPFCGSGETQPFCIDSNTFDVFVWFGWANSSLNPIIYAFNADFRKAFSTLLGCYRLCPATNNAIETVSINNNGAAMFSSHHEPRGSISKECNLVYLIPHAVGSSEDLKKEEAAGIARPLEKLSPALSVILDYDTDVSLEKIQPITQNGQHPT
Method in brief: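 Compound effects on dopamine-evoked calcium signalling were measured in tetracycline-induced HEK293 Trex D1 cells. Dopamine at EC80 followed a 180 s compound pre-read, and fluorescence was tracked kinetically for 180 s more.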
In the case of `CN1CCN(S(=O)(=O)c2cccc(C(=O)N3CCc4ccccc43)c2)CC1`, the activity change, negative = inhibition is reported as -0.291% (inactive).
`CCCCCCCCCCCCN1C(=O)CSC1c1cccnc1` (stereo unspecified) was tested, and the activity change, negative = inhibition was -34.3% (active).
In the case of `CCOc1ccccc1N(C)C(=O)c1cc2c(s1)-c1ccccc1OC2`, the activity change, negative = inhibition is reported as 7.49% (inactive).
In the case of `Cc1cccc(C(=O)N2c3nc(-c4ccco4)nn3C3(CCCCC3)[C@@H]3CCCC[C@@H]32)c1`, the activity change, negative = inhibition is reported as 4.44% (inactive).
For `O=C(CSc1ccccc1)Nc1cccc(S(=O)(=O)N2CCCCC2)c1`, the activity change, negative = inhibition was -39.5% (active).
`Cc1ccc(S(=O)(=O)c2nnn3c2nc(N2CCN(c4ccccc4F)CC2)c2cc(Cl)ccc23)cc1C` was tested, and the activity change, negative = inhibition was -0.0376% (inactive).
`CCCN1CCN(CCCNC(=O)c2ccc3nc(Cc4ccccc4)oc3c2)CC1` was tested, and the activity change, negative = inhibition was -1.19% (inactive).
For `CC(C)(C)CC(=O)Nc1nnc(SCC(=O)NCc2cccs2)s1`, the activity change, negative = inhibition was 3.61% (inactive).
For `COc1ccc(NC2CC(=O)N(C)C2=O)cc1` (stereo unspecified), the activity change, negative = inhibition was -35.8% (active).
`COc1ccc(Cl)cc1NC(=O)CCC(=O)c1ccc(C)cc1` was tested, and the activity change, negative = inhibition was 0.782% (inactive).
In the case of `CCn1c(C)c(C)c2cc(C(=O)N3CCN(c4cccc(C)c4C)CC3)ccc21`, the activity change, negative = inhibition is reported as 25% (inactive) and -43.2% (active).
With `CCOc1ccc(Br)cc1CSC(=N)N` the activity change, negative = inhibition was 2.93% (inactive).
With `Cc1cccc(NC(=O)N2CCN(C)c3ncccc32)c1C` the activity change, negative = inhibition was -0.945% (inactive).
`COc1ccc(Cc2nc3ccc(C(=O)NCc4ccccc4Cl)cc3o2)cc1` was tested, and the activity change, negative = inhibition was -19.1% (inactive).
`CCOC(=O)N1CCc2c(sc3c2C(=O)NC(c2ccccc2F)N3)C1` (stereo unspecified) was tested, and the activity change, negative = inhibition was 4.82% (inactive).
With `COc1ccccc1OCCC(=O)OCC(=O)NC(=O)NC(C)(C)C` the activity change, negative = inhibition was -0.18% (inactive).
In the case of `CCOc1ccccc1NC(=O)Cn1nnc(C(=O)Nc2ccc(C)c(C)c2)c1N`, the activity change, negative = inhibition is reported as 6.21% (inactive).
In the case of `COc1ccc(Cl)cc1NC(=O)CCn1c(=O)c2cccn2c2ccccc21`, the activity change, negative = inhibition is reported as -35% (active).
For `COC(=O)c1ccc(Nc2ncnc3sccc23)cc1`, the activity change, negative = inhibition was -42.9% (active).
In the case of `O=C(CN1C(=O)COc2ccc(S(=O)(=O)N3CCOCC3)cc21)N1CCN(c2cccc(Cl)c2)CC1`, the activity change, negative = inhibition is reported as -5.01% (inactive).
With `Cc1ccc(-c2nc3ccccn3c2Nc2c(C)cccc2C)o1` the activity change, negative = inhibition was -2.58% (inactive).
For `COc1ccc(C2SCCN2S(=O)(=O)c2ccccc2)cc1OC` (stereo unspecified), the activity change, negative = inhibition was -1.77% (inactive).
In the case of `COc1cc(NS(=O)(=O)c2ccc(NC(=O)c3ccc(S(=O)(=O)N4CCCCC4)cc3)cc2)ncn1`, the activity change, negative = inhibition is reported as -62.1% (active).
For `CCc1ccc(Oc2coc3cc(OC(=O)c4cc5ccccc5oc4=O)ccc3c2=O)cc1`, the activity change, negative = inhibition was -33.2% (active).
`COC(=O)c1ccc(NC(=O)c2cccc3c2C(=O)N(C2CCCCC2)C3)cc1` was tested, and the activity change, negative = inhibition was -12% (inactive).
In the case of `COc1ccc(NC(=O)CSc2nccn2Cc2ccc3c(c2)OCO3)cc1`, the activity change, negative = inhibition is reported as 6.87% (inactive).
For `CCc1cccc(NC(=O)c2cc(-c3ccccc3)n[nH]2)c1`, the activity change, negative = inhibition was -7.87% (inactive).
`COc1cccc(CNC(=O)CCc2nc(-c3ccc(C)cc3)no2)c1` was tested, and the activity change, negative = inhibition was -1.26% (inactive).
In the case of `Cc1ccc(NC2=C(Cl)C(=O)OC2OC(=O)c2ccccc2C)cc1` (stereo unspecified), the activity change, negative = inhibition is reported as -33.8% (active).
With `Cc1ccccc1Nc1nc(N)nc(COC(=O)CCC(=O)c2ccc(F)cc2)n1` the activity change, negative = inhibition was -23.2% (inactive).
`COc1cccc(NC(=O)CN2C(=O)c3ccccc3Sc3ncccc32)c1` was tested, and the activity change, negative = inhibition was 5.53% (inactive).
In the case of `CCN(CC)C(=O)CC(c1ccc2c(c1)OCO2)c1c(OC)cc(OC)c2c(-c3ccccc3)cc(=O)oc12` (stereo unspecified), the activity change, negative = inhibition is reported as -44.6% (active).
`COc1ccc(CNC(=O)c2cc3c(-c4ccccc4F)nn(C)c3s2)c(OC)c1` was tested, and the activity change, negative = inhibition was 8.78% (inactive).
`CCOc1ccc(NC(=O)CCc2c(C)nn(-c3ccc(N4CCCC4)nn3)c2C)cc1` was tested, and the activity change, negative = inhibition was 4.71% (inactive).
`Cc1cccc(NC(=O)c2nnn(CC(=O)Nc3ccc(C(C)C)cc3)c2N)c1C` was tested, and the activity change, negative = inhibition was 5.98% (inactive).
For `CCc1cc2c(cc3c(=O)n(CC(=O)N4CCN(c5cc(Cl)ccc5C)CC4)ncn32)s1`, the activity change, negative = inhibition was 5.41% (inactive).
In the case of `CCN(CCn1cccn1)Cc1cn[nH]c1-c1ccc(OC)cc1F`, the activity change, negative = inhibition is reported as 0.481% (inactive).
`Cc1c(C(=O)CN2CCOCC2)[nH]c2ccccc12` was tested, and the activity change, negative = inhibition was -9.55% (inactive).
For `CS(=O)(=O)c1ccc(-c2nnc(NC(=O)c3ccc4c(c3)OCCO4)o2)cc1`, the activity change, negative = inhibition was -10.1% (inactive).
`O=[S+]([O-])(c1ccc(OC(F)(F)F)cc1)N1CCN([S+](=O)([O-])c2ccc3c(c2)OCCO3)CC1` was tested, and the activity change, negative = inhibition was -7.55% (inactive).
`COc1ccc(C)cc1Nc1nc2ccccc2c2nnc(C)n12` was tested, and the activity change, negative = inhibition was 1.83% (inactive).
In the case of `CCOc1ccccc1C(=O)NCC(c1ccc(N(C)C)cc1)N1CCCC1` (stereo unspecified), the activity change, negative = inhibition is reported as -18.8% (inactive).
`CCCCOc1ccc(NC(=O)c2cc3c(n(-c4ccc(Cl)cc4)c2=O)CCCC3=O)cc1` was tested, and the activity change, negative = inhibition was 1.15% (inactive).
With `Cc1ccc(CCNC(=O)c2ccc(CNS(=O)(=O)c3ccc(C)cc3)cc2)cc1` the activity change, negative = inhibition was -6.27% (inactive).
With `CCOc1ccc(CNC(=O)c2ccc3c(c2)nnn3C2CCCC2)cc1` the activity change, negative = inhibition was -28.9% (inactive).
For `COC(=O)c1ccccc1NS(=O)(=O)c1ccc2[nH]c(=O)[nH]c2c1`, the activity change, negative = inhibition was 9.8% (inactive).
For `CCOc1ccc(S(=O)(=O)N(CC(=O)NCCSCc2ccc(C)cc2)c2ccccc2)cc1`, the activity change, negative = inhibition was -1.46% (inactive).
With `CC(=O)Nc1ccc(NS(=O)(=O)c2cc(C)sc2C)cc1` the activity change, negative = inhibition was -48.1% (active).
With `CCOc1ccccc1NC(=O)Cn1c(=O)n(-c2cccc(C)c2)c(=O)c2c1c1cc(OC)ccc1n2C` the activity change, negative = inhibition was 9% (inactive).
In the case of `Cc1ccc(NC(=O)c2ccn(C(=O)Nc3ccccc3)n2)c(C)c1`, the activity change, negative = inhibition is reported as 4.19% (inactive).
For `O=C(CC1NCCc2ccccc21)Nc1cccc(Cl)c1` (stereo unspecified), the activity change, negative = inhibition was -31.7% (active).
`Cc1cccc(-n2c(SCC(N)=O)nc3c(oc4ccccc43)c2=O)c1` was tested, and the activity change, negative = inhibition was -16.4% (inactive).
In the case of `NS(=O)(=O)c1ccc(NC(=O)C(=O)Nc2ccc3nc4n(c(=O)c3c2)CCCCC4)cc1`, the activity change, negative = inhibition is reported as -3.24% (inactive).
In the case of `O=C(CSc1nccc(=O)[nH]1)Nc1ccc(N2CCOCC2)c(Cl)c1`, the activity change, negative = inhibition is reported as -3.03% (inactive).
`COc1ccc(/C(N)=N/OC(=O)Cc2ccccc2)cc1` was tested, and the activity change, negative = inhibition was 3.45% (inactive).
In the case of `Cc1cccc(C(CC(=O)NCC2(c3ccccc3)CCCC2)c2ccccc2)c1O` (stereo unspecified), the activity change, negative = inhibition is reported as -31% (active).
With `COc1ccccc1CSc1ncc(-c2ccc([N+](=O)[O-])cc2)[nH]1` the activity change, negative = inhibition was -37.4% (active).
`COc1ccc(Nc2ncc3c(n2)CCN(C(=O)OC(C)(C)C)C3)cc1` was tested, and the activity change, negative = inhibition was -16.1% (inactive).
In the case of `Cc1cc(C)c(NC(=O)CSc2nc3nccnc3c(=O)n2CCc2c[nH]c3ccccc23)c(C)c1`, the activity change, negative = inhibition is reported as 1.52% (inactive).
`S=C(NCc1ccco1)NCc1ccccc1Cl` was tested, and the activity change, negative = inhibition was -32.9% (active).
`Cn1cccc1/C=C1\SC(=S)N(NC(=O)c2ccc(Cl)cc2)C1=O` was tested, and the activity change, negative = inhibition was -34% (active).
For `COc1ccc(CCNC(=O)C(=O)NCc2ccccc2C)cc1OC`, the activity change, negative = inhibition was 3.05% (inactive).
In the case of `O=[N+]([O-])c1ccccc1Nc1ccc(O)cc1`, the activity change, negative = inhibition is reported as 5.4% (inactive).
In the case of `Cc1onc(-c2ccc(F)cc2F)c1C(=O)Nc1cccc(C(F)(F)F)c1`, the activity change, negative = inhibition is reported as -7.14% (inactive).
For `COc1ccc(CNC(=O)C2CCN(S(C)(=O)=O)CC2)cc1`, the activity change, negative = inhibition was -17.7% (inactive).
In the case of `Oc1c(C(c2ccccn2)N2CCOCC2)ccc2cccnc12` (stereo unspecified), the activity change, negative = inhibition is reported as -33.9% (active).
With `O=S(=O)(c1ccc2nc(NCc3ccccc3Cl)ccc2c1)N1CCCCC1` the activity change, negative = inhibition was 7.22% (inactive).
`c1ccc(-c2cc3c(NCC4COc5ccccc5O4)ncnc3s2)cc1` (stereo unspecified) was tested, and the activity change, negative = inhibition was -18.9% (inactive).
`COc1ccc2c(c1)Cc1sc(NC(=O)c3ccccc3Br)nc1-2` was tested, and the activity change, negative = inhibition was 6.21% (inactive).
In the case of `CC(C)(C)c1cc(C(=O)NN)n(Cc2ccc(Cl)cc2Cl)n1`, the activity change, negative = inhibition is reported as -27.8% (inactive).
In the case of `Oc1c(Cl)cc(Cl)c(Cl)c1Cc1c(O)c(Cl)cc(Cl)c1Cl`, the activity change, negative = inhibition is reported as -41.7% (active).
For `O=C(CCc1nc(CN2CCN(S(=O)(=O)c3ccc(Br)cc3)CC2)no1)N1CCCCC1`, the activity change, negative = inhibition was -0.355% (inactive).
`COc1ccccc1C(=O)NC(CCSC)C(=O)N1CCN(C(C)=O)CC1` (stereo unspecified) was tested, and the activity change, negative = inhibition was -23.2% (inactive).
`COc1ccc(OC)c(NC(=O)/C=C/c2ccc(C)o2)c1` was tested, and the activity change, negative = inhibition was -17.2% (inactive).
`COc1cc(NC(=O)c2cc([N+](=O)[O-])ccc2Br)ccc1NC(=O)c1ccco1` was tested, and the activity change, negative = inhibition was -45.2% (active).
In the case of `COc1ccc(N(CC(=O)NCCc2ccc(Cl)cc2)S(=O)(=O)c2c(C)nn(C)c2C)cc1`, the activity change, negative = inhibition is reported as -19.7% (inactive).
In the case of `O=C(CNC(=O)c1ccccc1)OC(C(=O)Nc1cc([N+](=O)[O-])ccc1F)c1ccccc1` (stereo unspecified), the activity change, negative = inhibition is reported as 4.21% (inactive).
With `COc1ccc(NC(=O)Cn2c(-c3ccc(OC)cc3)cn(-c3ccc(C)cc3)c2=O)cc1` the activity change, negative = inhibition was 3.29% (inactive).
For `O=C(CCNS(=O)(=O)c1ccccc1)NCCCc1ccccc1`, the activity change, negative = inhibition was -0.746% (inactive).
For `CCOc1ccccc1OCCCNCc1ccccc1`, the activity change, negative = inhibition was -23.9% (inactive).
With `Cc1cc(Cl)ccc1OCCCC(=O)NCc1ccccn1` the activity change, negative = inhibition was -2.23% (inactive).
For `Cc1cccc(NC(=O)Cn2c(C(F)(F)F)nc3ccccc32)c1C`, the activity change, negative = inhibition was -9.8% (inactive).
`COc1ccc(C(CNC(=O)COc2ccc([N+](=O)[O-])cc2)N2CCCCC2)cc1` (stereo unspecified) was tested, and the activity change, negative = inhibition was 6.98% (inactive).
`C#CCOCCOCCOCCNc1nc(N2CCN(C(=O)CCCCCCCCCCNC(=O)[C@H]([C@@H](C)CC)n3cc(CCCCN=C(N)N)nn3)CC2)nc(N2CCN(C(=O)CCCCCCCCCCNC(=O)[C@H](CO)n3cc(CCCSC)nn3)CC2)n1` was tested, and the activity change, negative = inhibition was 6.53% (inactive).
In the case of `O=C(Cn1c(-c2cccs2)cc2ccccc21)NCCc1ccc(Cl)cc1`, the activity change, negative = inhibition is reported as -2.26% (inactive).
`Cc1cccc(C(=O)Nc2ccc(S(=O)(=O)N3CCCCC3c3cccnc3)cc2)c1` (stereo unspecified) was tested, and the activity change, negative = inhibition was -26.5% (inactive).
